High-throughput results: PubChem, National Center for Advancing Translational Sciences (NCATS)
Shown are actives, neighbours in structure and some others; about 3.8% of the full set was active somewhere.
A549 viability = Nrf2 qHTS screen for inhibitors: counterscreen for cytotoxicity; A549 ARE-Fluc cells, CellTiter-Fluor viability, 18-24 h; Potency, µM (top dose mostly 46 µM), without a hit: at the highest dose activity change, negative = cytotoxicity, hits mostly inhibitors; hit rate 0.16% among 390,000; further: on the % scale 0 is the no-effect control and ±100 the full control effect
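Cytotoxicity counterscreen: CellTiter-Fluor fluorescence was measured in A549 ARE_Fluc cells after 18-24 h of compound exposure in a concentration series. The subsequent BugLite luminescent read reports ARE-luciferase activity.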
TGFb SMAD3 inh = qHTS for Inhibitors of TGF-b; AID 588855, 2011; hit rate 1.2% among 410,000; Potency, µM (series often up to 46.1 µM), inactives show top-dose activity, negative = inhibition, most hits filed as inhibitors; HepG2 CAGA-GFP TGF-b/SMAD3 reporter, GFP fluorescence, 18 h; TGF-beta stimulated, 500 pg/mL final; further: on the % scale 0 is the no-effect control and ±100 the full control effect; nearly all actives have a fitted effect of over 65% in size
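Cell-based qHTS in HEPG2 carrying a CAGA-GFP Smad reporter; compounds added before 500 pg/mL final TGF-beta, 18 h incubation at 37 degrees C, GFP fluorescence quantified per cell by imaging cytometry.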
ATXN2 expr inh = Primary qHTS for Inhibitors of ATXN expression. HEK-293 ATXN2-luciferase reporter, luminescence, 24 h. Potency, µM (highest dose often 57 µM), for the others: at the highest dose activity change, negative = inhibition, usual class: inhibitors. hit rate 0.72% among 360,000. AID 1745845, 2022; further: on the % scale 0 is the no-effect control and ±100 the full control effect; nearly all actives have a fitted effect of over 55% in size
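ATXN2-luciferase reporter cells (luciferase flanked by upstream and downstream ATXN2 gene portions) were treated 24 h at 37 °C with compounds at up to 57 uM. SteadyGlo luminescence gave expression; GF-AFC fluorescence gave viability.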
Nrf2 block = Nrf2 qHTS screen for inhibitors; A549 ARE-Fluc reporter, luciferase luminescence, 18-24 h; Potency, µM (titrated, usually from 46 µM), for inactives: at the top dose activity change, negative = inhibition, hits mostly inhibitors; hit rate 2.1% among 360,000; AID 504444, 2011; further: on the % scale 0 is the no-effect control and ±100 the full control effect; nearly all actives have a fitted effect of over 60% in size
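A549 ARE_Fluc cells, 5000/well, 5% FBS OPTI-MEM; compounds in dose-response, 18-24 h at 37 °C/5% CO2; CellTiter-Fluor viability read (Ex 405/Em 525), then BugLite luciferase luminescence = Nrf2 activity.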
ATXN viability = Viability Counterscreen for Primary qHTS for Inhibitors of ATXN expression | S2 cells (HEK-293 line with an ATXN2-luciferase reporter) viability, CellTiter-Fluor protease fluorescence, 24 h | Potency, µM (series often up to 56.7 µM), usual class: cytotoxic | hit rate 0.49% among 400,000; further: nearly all actives have a fitted effect of over 40% in size
HepG2 tox-1 = qHTS for Inhibitors of TGF-b: Cytotox Counterscreen; HepG2 CAGA-GFP viability, ATP luminescence, 18 h; Potency, µM (highest dose often 46.1 µM), for the others: at the highest dose activity change, negative = cytotoxicity, hits mostly cytotoxic; hit rate 0.76% among 410,000
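HepG2 CAGA-GFP cells (1000/well, DMEM with 1% FBS) received compound, then TGF-beta at 500 pg/mL final, and were incubated 18 hours at 37 degrees C. Viability was read by CellTiter-Glo luminescence. Media-only wells were set as complete cell-killing and DMSO as no toxicity.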
TGFb CAGA inh = qHTS for Inhibitors of TGF-b: Confirmation of Cherry Picks; shares compounds with TGFb SMAD3 inh; HepG2 CAGA-GFP TGF-b reporter, GFP fluorescence, 18 h; cells stimulated with TGF-beta, 500 pg/mL; Potency, µM (highest dose often 46.1 µM), without a hit: at the highest dose activity, negative = inhibition, usual class: inhibitors; hit rate 63% among 1,600; further: on the % scale 0 is the no-effect control and ±100 the full control effect; nearly all actives have a fitted effect of over 65% in size
HepG2 tox-2 = qHTS for Inhibitors of TGF-b: Cytotox Counterscreen for Cherry Picks. shares compounds with TGFb SMAD3 inh. HepG2 CAGA-GFP viability, ATP luminescence, 18 h; cells stimulated with TGF-beta, 500 pg/mL. hit rate 27% among 1,600. Potency, µM (doses to about 46.1 µM), for inactives: top-dose activity, negative = cytotoxicity, actives largely listed as inhibitors; further: on the % scale 0 is the no-effect control and ±100 the full control effect; nearly all actives have a fitted effect of over 70% in size
CCL64 TGFb inh = qHTS for Inhibitors of TGF-b: CCL64 Cells Orthogonal Assay for Cherry Picks; hit rate 41% among 1,600; Potency, µM (doses to about 46.1 µM), inactives show top-dose activity, negative = inhibition, actives largely listed as inhibitors; shares compounds with TGFb SMAD3 inh; CCL64 CAGA-GFP reporter, TGF-b stimulated, GFP fluorescence, 18 h; further: nearly all actives have a fitted effect of over 65% in size
COP TGFb inh = qHTS for Inhibitors of TGF-b: Hit Validation in HepG2 Cells using COP promoter; shares compounds with TGFb SMAD3 inh; HepG2 COP-GFP TGF-b reporter, GFP fluorescence, 18 h; cells stimulated by added recombinant TGF-beta; Potency, µM (titrated, usually from 46.1 µM), for inactives: top-dose activity, negative = inhibition, hits mostly inhibitors; hit rate 3% among 1,600; AID 720537, 2013; further: nearly all actives have a fitted effect of over 70% in size
* = called active by the depositor; i = inactive; u = inconclusive; x = no result given; [ ] = another dose, or the depositor's remark. The call rests on the fitted dose curve; in most records, active means well fitted curve in the direction sought with a large enough effect; inconclusive means small, poorly fitted or top-dose-only effect, or another doubt; inactive means no such curve, though single readings can be large; an effect the other way counts as inactive or inconclusive. Potency means the concentration at half of the fitted maximal effect.

SMILES | A549 viability | TGFb SMAD3 inh | ATXN2 expr inh | Nrf2 block | ATXN viability | HepG2 tox-1 | TGFb CAGA inh | HepG2 tox-2 | CCL64 TGFb inh | COP TGFb inh
O=C(Nc1ccccc1)c1cc(S(=O)(=O)Nc2cccnc2)ccc1Cl | 0% | 3% | -16% | -10% | x | 6% | x | x | x | x
CCCNC(=O)CSc1nc2nc(C)c(Cc3ccccc3Cl)c(C)n2n1 | 1% | -8% | -10% | -10%[9.27 µM] | i | -7% | x | x | x | x
COC(=O)c1ccc2nc(-c3ccco3)c(Cc3cccc(F)c3)n2c1 | x | 14µM* | 2% | x | i | -19% | 21µM* | -12% | u | 25%
OCc1ccccc1SSc1ccccc1CO | -18% | u | u | -7% | u | -60% | x | x | x | x
COc1cc2c(c(OC)c1OC)-c1ccc(OC)c(=O)cc1C(NC(=O)c1ccccc1)CC2 (centres undefined) | -27% | u | 1% | u | i | -16% | u | 0% | u | u
Cc1ccc(C(=O)Nc2ccc(N3CCN(C(=O)c4ccco4)CC3)cc2)cc1 | 0% | -8% | -9% | -7% | i | 5% | x | x | x | x
COCCCNC(=S)N(Cc1cccnc1)Cc1ccc(OC)c(OC)c1 | 6% | 15% | -14% | 12% | i | 1% | x | x | x | x
CC(O)CNc1nc2c(c(=O)n(C)c(=O)n2C)n1Cc1cccc(C(F)(F)F)c1 (centres undefined) | 2% | -17% | -11% | -9% | i | -31% | x | x | x | x
CCOC(=O)C1=CCN(S(=O)(=O)c2ccc(C)cc2)C1c1cccc(Cl)c1 (centres undefined) | x | 10µM* | u | x | i | -32% | 23µM* | -7% | 0% | -8%
O=[N+]([O-])c1c(NCCCO)cc(Sc2nc3ccccc3s2)c2nonc12 | u | 18µM* | u | u | 25µM* | -34% | u | 16µM* | 6.5µM* | 16µM*
COc1ccc(-c2noc(C3CC(=O)N(c4ccc(C)c(F)c4)C3)n2)c(OC)c1 (centres undefined) | -2% | u | -11% | u | i | -37% | x | x | x | x
Cc1nnc(Sc2cc(NCCCO)c([N+](=O)[O-])c3nonc23)s1 | 1% | 5µM* | u | 1% | x | 1% | 4.6µM* | 23µM* | 3.3µM* | u
COc1ccc2c(c1)-c1nc(NC(=O)c3ccc(OC)c(Br)c3)sc1CC2 | 1% | -6% | -26% | -12% | i | -52% | x | x | x | x
Cc1ccc(S(=O)(=O)Nc2ccc(N3CCCCC3)cc2)cc1 | 16% | -4% | -11% | 4% | i | -5% | x | x | x | x
COc1ccc(C2c3c(n(C)c4ccccc34)C(=O)N2CC(=O)Nc2cccc(Cl)c2)cc1 (centres undefined) | 2% | 0% | x | 0% | x | -30% | x | x | x | x
CCCCn1c(=O)[nH]c(=O)c2c(C(=O)OCC)cc(-c3ccc(OC(F)F)cc3)nc21 | 0% | -24% | x | 9% | u | -17% | x | x | x | x
C[C@@]12CCC=C[C@H]1[C@H](c1ccccc1Br)N(Cc1ccccc1)C2=O | -9% | 18µM* | -19% | u | u | -28% | 18µM* | u | u | 14%
CN1CCN(S(=O)(=O)c2ccc(Sc3nc4ccccc4[nH]3)c3nsnc23)CC1 | 1% | 10µM* | 8% | x | i | 1% | -19% | 6% | 6% | 9%
CSCCC(NS(=O)(=O)c1cccc(C(F)(F)F)c1)C(=O)Nc1ccccc1N1CCCC1 (centres undefined) | -4% | 14µM* | 1% | -14% | u | -27% | 16µM* | -7% | 16µM* | -1%
Cc1ccnc(NC(=S)N2CCN(c3cccc(C(F)(F)F)c3)CC2)c1 | u | 13µM* | u | 23µM* | u | -23% | 7.3µM* | 13µM* | -15% | 30%
O=C(Cc1csc(NC(=O)Nc2ccc(Cl)cc2)n1)NC1CCCC1 | u | 11µM* | 3% | u | i | -23% | 16µM* | -28% | u | 23%
CCN(CC)C(=O)c1nc[nH]c1C(=O)N1CCN(c2ccccc2)CC1 | -1% | u | 8% | 7% | i | 4% | -5% | 3% | 8% | 18%
Cc1cc(C)nc(/N=C(\N)Nc2ccc(SC(F)F)cc2)n1 | 0% | 8.9µM* | x | -15% | i | -38% | -25% | u | u | 28%
O=C(Nc1ccc2ccccc2c1)c1nc(S(=O)(=O)Cc2ccccc2F)ncc1Cl | x | u | x | x | x | -62% | x | x | x | x
Cn1cnc2c(=O)oc3ccc(S(=O)(=O)Nc4ccc(F)cc4)cc3c21 | 10% | -11% | -14% | 10% | i | -21% | x | x | x | x
Cc1ccccc1CS(=O)(=O)c1ncc(Cl)c(C(=O)Nc2ccc(F)cc2)n1 | -4% | 10µM* | x | 7% | x | 22µM* | u | u | 3.7µM* | u
CCCC(=O)Nc1ccc(C(=O)NNC(=O)c2ccco2)cc1 | -2% | 4% | -2% | x | i | -24% | x | x | x | x
